Data taken from paper PMC7862700, “An all-to-all approach to the identification of sequence-specific readers for epigenetic DNA modifications on cytosine”.

How the values were obtained:
Assay in all cases: DAPPL (digital affinity profiling via proximity ligation, sequencing); 10 mM Tris-HCl pH 7.5, 50 mM NaCl, 1 mM DTT, 4% glycerol, room temperature, 30 min; GST-TFs on glutathione beads, 16-mer random dsDNA library, 0.1% formaldehyde crosslink after washing; high values mean tight binding
Settings in all cases: protein: recombinant; tags: N-terminal GST; dsDNA, one strand shown
[1] = biological target: T1, FEV (Homo sapiens, UniProt Q99581 1-238)
T1 sequence: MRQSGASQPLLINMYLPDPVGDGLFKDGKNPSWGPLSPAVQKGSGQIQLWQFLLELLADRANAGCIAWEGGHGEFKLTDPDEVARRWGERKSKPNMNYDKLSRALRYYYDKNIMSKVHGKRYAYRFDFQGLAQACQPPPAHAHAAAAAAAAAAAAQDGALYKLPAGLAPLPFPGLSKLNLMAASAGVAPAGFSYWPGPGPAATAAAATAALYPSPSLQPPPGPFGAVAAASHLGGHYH
How it was run: (§1)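 After expression in yeast as GST fusions, human transcription factors were bound to glutathione beads, DNA-barcoded and mixed with a tag-only sample. The pools were incubated with 200 nmole of a 16-mer random double-stranded DNA library in Tris/NaCl/DTT/glycerol buffer (30 min, room temperature), washed and crosslinked with 0.1% formaldehyde. Proximity ligation with BsaI/T4 ligase ran for 1 h at 37 °C, before PCR amplification and sequencing on an Illumina NextSeq500. Binding signal is a hexamer's read frequency for a factor divided by its frequency for the tag-only sample.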

[2] = biological target: ETV5 (Homo sapiens, UniProt P41161 1-510)
ETV5, sequence (P41161 whole entry): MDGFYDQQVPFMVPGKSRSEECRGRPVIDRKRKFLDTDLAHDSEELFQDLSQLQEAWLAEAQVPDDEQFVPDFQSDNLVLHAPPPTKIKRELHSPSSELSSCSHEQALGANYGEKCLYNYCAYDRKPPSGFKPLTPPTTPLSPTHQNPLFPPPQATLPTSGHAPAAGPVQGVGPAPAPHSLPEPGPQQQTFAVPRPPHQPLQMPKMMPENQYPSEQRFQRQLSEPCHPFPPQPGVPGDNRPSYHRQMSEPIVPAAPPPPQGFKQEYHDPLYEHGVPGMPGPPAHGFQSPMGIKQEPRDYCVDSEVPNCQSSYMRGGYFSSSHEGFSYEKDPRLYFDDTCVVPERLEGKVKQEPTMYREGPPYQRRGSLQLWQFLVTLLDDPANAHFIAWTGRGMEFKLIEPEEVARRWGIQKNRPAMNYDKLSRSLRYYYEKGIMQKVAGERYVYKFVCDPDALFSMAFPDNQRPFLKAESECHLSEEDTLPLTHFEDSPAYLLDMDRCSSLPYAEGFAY
How it was run: as §1

[3] = biological target: T2, SPIC (Homo sapiens, UniProt Q8N5J4 1-248)
T2 sequence: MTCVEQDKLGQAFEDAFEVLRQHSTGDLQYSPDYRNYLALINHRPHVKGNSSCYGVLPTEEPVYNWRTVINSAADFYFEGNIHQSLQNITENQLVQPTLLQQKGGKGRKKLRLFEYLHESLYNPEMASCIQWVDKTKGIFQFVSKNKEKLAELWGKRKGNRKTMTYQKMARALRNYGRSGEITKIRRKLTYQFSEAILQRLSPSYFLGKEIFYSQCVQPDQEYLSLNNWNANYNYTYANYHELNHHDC
How it was run: as §1

[4] = biological target: ELF4 (Homo sapiens, UniProt Q99607 1-663)
ELF4, sequence (Q99607 whole entry): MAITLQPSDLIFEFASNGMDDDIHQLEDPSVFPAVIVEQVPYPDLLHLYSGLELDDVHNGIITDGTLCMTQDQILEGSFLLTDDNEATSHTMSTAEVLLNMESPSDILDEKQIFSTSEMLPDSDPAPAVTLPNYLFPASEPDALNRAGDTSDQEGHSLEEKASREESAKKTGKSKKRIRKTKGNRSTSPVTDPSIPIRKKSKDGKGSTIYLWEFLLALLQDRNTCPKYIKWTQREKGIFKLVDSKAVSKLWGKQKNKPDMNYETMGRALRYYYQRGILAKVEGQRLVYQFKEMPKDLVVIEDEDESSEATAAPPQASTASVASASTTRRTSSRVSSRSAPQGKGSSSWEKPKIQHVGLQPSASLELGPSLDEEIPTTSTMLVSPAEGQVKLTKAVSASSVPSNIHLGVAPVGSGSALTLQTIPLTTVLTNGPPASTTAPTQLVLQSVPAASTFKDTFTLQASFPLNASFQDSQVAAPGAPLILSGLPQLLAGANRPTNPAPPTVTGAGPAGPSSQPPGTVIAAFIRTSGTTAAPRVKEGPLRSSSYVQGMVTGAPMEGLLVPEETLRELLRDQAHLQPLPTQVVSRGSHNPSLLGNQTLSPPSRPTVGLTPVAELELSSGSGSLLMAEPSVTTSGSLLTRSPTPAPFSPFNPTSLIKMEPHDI
How it was run: as §1

[5] = biological target: T3, ELK4 (Homo sapiens, UniProt P28324-2 1-405)
T3 sequence: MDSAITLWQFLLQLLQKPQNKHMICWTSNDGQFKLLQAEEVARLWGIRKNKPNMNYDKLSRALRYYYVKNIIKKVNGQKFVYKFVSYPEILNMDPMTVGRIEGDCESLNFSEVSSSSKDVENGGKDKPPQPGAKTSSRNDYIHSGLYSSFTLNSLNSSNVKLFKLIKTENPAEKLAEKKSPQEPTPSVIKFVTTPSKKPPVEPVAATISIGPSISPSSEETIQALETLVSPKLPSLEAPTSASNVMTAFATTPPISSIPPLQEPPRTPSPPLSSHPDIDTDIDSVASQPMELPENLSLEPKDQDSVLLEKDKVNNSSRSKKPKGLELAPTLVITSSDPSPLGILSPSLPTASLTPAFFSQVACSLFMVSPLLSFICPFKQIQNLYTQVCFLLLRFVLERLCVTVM
How it was run: as §1

[6] = biological target: T4, ETV2 (Homo sapiens, UniProt O00321 1-342)
T4 sequence: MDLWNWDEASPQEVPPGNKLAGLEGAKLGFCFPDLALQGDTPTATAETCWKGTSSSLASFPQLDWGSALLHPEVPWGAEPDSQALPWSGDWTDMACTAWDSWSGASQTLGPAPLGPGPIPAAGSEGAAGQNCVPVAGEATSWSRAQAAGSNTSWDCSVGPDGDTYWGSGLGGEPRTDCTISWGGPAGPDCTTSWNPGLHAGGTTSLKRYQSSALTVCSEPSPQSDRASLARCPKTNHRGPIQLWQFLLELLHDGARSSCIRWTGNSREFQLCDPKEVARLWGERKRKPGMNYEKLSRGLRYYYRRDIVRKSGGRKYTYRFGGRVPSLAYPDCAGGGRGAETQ
How it was run: as §1

[7] = biological target: T5, ELF3 (Homo sapiens, UniProt P78545 1-371)
T5 sequence: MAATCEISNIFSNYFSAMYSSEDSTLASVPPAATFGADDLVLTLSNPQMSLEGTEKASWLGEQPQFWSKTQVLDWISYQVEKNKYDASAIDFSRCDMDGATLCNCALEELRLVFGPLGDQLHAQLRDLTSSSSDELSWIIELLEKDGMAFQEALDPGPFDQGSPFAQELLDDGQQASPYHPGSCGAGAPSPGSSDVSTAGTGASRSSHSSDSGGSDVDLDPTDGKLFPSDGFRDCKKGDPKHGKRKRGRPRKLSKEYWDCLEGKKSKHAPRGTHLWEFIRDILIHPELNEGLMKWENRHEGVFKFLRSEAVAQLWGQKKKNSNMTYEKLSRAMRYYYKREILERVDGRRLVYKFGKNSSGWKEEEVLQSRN
How it was run: as §1

[8] = biological target: ETV1 (Homo sapiens, UniProt P50549 1-477)
ETV1, sequence (P50549 whole entry): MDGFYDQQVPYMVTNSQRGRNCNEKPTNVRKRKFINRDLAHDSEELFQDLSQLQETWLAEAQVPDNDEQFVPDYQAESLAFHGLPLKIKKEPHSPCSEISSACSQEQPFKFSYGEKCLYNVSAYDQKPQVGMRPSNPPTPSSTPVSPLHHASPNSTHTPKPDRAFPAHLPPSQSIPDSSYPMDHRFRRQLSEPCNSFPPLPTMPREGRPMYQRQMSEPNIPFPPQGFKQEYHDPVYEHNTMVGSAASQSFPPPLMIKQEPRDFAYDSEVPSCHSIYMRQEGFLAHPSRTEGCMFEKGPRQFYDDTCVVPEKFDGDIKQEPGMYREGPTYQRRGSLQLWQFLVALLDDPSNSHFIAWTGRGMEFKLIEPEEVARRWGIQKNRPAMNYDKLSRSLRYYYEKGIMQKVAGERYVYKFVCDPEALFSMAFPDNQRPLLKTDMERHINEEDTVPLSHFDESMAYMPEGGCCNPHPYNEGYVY
How it was run: as §1

[9] = biological target: T6, ERF (Homo sapiens, UniProt P50548 1-548)
T6 sequence: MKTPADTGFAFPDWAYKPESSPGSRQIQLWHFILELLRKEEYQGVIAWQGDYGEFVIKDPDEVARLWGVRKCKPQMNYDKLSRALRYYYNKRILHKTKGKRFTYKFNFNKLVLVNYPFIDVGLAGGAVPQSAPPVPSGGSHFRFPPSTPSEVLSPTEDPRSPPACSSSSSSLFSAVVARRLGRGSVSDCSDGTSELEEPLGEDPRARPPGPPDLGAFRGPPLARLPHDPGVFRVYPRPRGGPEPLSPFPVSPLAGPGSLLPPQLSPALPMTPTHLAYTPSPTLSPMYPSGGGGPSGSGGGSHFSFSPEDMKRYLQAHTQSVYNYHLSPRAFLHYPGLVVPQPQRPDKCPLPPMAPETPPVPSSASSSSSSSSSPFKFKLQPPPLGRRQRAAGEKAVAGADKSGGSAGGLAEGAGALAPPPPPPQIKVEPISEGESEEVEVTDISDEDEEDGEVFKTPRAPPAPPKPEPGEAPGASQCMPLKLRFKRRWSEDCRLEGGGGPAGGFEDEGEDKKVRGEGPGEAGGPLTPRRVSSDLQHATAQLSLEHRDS
How it was run: as §1

[10] = biological target: T7, ETS2 (Homo sapiens, UniProt P15036 1-469)
T7 sequence: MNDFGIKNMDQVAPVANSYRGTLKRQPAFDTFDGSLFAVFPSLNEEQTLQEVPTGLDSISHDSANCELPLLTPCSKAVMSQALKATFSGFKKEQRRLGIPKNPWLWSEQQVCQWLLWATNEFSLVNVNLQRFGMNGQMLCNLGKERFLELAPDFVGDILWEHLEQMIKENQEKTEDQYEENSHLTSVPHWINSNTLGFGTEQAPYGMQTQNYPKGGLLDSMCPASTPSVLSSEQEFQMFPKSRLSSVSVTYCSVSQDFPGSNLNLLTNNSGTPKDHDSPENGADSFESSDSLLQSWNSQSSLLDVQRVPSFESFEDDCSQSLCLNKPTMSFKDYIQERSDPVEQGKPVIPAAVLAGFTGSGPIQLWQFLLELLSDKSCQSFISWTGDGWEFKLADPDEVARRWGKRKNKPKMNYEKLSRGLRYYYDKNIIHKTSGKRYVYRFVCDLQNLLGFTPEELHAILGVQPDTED
How it was run: as §1

[11] = biological target: T8, SPDEF (Homo sapiens, UniProt O95238 1-335)
T8 sequence: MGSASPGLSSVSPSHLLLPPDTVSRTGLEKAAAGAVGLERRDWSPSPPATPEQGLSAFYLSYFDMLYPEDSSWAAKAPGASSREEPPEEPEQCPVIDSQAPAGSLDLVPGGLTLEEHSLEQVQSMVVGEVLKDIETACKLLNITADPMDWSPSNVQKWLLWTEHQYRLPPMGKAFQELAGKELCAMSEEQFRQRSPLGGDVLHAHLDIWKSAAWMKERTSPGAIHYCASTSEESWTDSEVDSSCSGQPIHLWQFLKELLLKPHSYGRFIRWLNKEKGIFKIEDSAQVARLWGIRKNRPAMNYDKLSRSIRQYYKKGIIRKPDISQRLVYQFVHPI
How it was run: as §1

[12] = biological target: T9, ELF5 (Homo sapiens, UniProt Q9UKW6-2 1-255)
T9 sequence: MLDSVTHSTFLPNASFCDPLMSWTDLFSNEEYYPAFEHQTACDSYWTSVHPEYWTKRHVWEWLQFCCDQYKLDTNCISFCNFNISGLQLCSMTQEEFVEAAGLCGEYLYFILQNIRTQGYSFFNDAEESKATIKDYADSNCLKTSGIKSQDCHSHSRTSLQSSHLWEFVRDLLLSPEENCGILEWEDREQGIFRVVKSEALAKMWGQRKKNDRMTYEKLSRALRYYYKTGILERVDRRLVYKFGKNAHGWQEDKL
How it was run: as §1

[13] = biological target: T10, ETV3 (Homo sapiens, UniProt P41162-2 1-143)
T10 sequence: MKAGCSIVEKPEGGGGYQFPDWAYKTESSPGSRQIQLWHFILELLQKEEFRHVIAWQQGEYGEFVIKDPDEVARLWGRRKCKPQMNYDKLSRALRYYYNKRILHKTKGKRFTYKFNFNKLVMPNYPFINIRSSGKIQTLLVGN
How it was run: as §1

[14] = biological target: ETV6 (Homo sapiens, UniProt P41212 1-452)
ETV6, sequence (P41212 whole entry): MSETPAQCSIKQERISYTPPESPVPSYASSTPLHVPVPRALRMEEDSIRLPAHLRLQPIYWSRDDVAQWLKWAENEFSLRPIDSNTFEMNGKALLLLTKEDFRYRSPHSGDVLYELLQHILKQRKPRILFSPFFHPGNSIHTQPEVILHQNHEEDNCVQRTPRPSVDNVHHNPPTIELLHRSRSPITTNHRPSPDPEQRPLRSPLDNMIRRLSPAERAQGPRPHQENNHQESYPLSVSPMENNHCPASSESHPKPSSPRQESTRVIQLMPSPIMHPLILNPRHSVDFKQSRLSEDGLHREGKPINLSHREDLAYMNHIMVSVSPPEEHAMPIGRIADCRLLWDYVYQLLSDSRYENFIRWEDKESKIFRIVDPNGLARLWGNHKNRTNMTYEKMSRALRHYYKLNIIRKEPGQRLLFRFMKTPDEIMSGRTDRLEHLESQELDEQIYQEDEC
How it was run: as §1

GGTTCA
binding signal [1]: 1.1 fold enrichment (6-mer frequency, TF over GST control)
binding signal [2]: 1.03 fold enrichment (6-mer frequency, TF over GST control)
binding signal [3]: 1.14 fold enrichment (6-mer frequency, TF over GST control)
binding signal [4]: 1.08 fold enrichment (6-mer frequency, TF over GST control)
binding signal [5]: 1.14 fold enrichment (6-mer frequency, TF over GST control)
binding signal [6]: 1.14 fold enrichment (6-mer frequency, TF over GST control)
binding signal [7]: 1.07 fold enrichment (6-mer frequency, TF over GST control)
binding signal [8]: 1.07 fold enrichment (6-mer frequency, TF over GST control)
binding signal [9]: 1.01 fold enrichment (6-mer frequency, TF over GST control)
binding signal [10]: 1.11 fold enrichment (6-mer frequency, TF over GST control)
binding signal [11]: 1.13 fold enrichment (6-mer frequency, TF over GST control)
binding signal [12]: 1.02 fold enrichment (6-mer frequency, TF over GST control)
binding signal [13]: 1.09 fold enrichment (6-mer frequency, TF over GST control)
binding signal [14]: 1.09 fold enrichment (6-mer frequency, TF over GST control)
